Among all 69,000 compounds or so, about 8,600 (12%) showed an effect of 50% or more. The full list was thinned out, with strong results kept by preference.

The assay concerns Plasmodium berghei. Put plainly: Screen against P. berghei liver stage (PbLuc), transformed with Luciferase, at 10uM. The class given is functional, HepG2. The following applies: tested at 10 uM.
`Cc1ccn(-c2ccnc(N3CCSCC3)n2)n1`: the INHIBITION is 30%.
Take `CCOC(=O)Cn1cccc(S(=O)(=O)N2CCCC2)c1=O`: the INHIBITION is listed as -2.92%.
The result for `O=C(NC[C@H]1C[C@@H]2CN(C(=O)c3ccco3)C[C@@H]2O1)c1ccsc1` reads 18.6%; that for `O=C(CN1CCC(C(=O)c2cc(F)ccc2F)CC1)NC1CCCC1`, 51.3%; that for `Cn1cc(C2CCCN2Cc2csc(C(C)(C)C)n2)cn1` (stereo unspecified), 55.9%.
Consider `Cc1cncc(C2CCN(Cc3cnc(C)nc3)CC2)n1`, for which the INHIBITION was 36.44%.
The result for `Cc1cc(C)c(CNC(=O)C(C)Oc2cccc(C#N)c2)c(=O)[nH]1` (stereo unspecified) reads 36.4%; that for `CC(C)C(=O)N1CCN(CCOc2cccc(C#N)c2)CC1`, 39.2%.
For `Cc1ncc(CN2CCC(c3nc4cc(Cl)ccc4o3)CC2)s1` the value was 83.3%.
For `c1cncc(C2COC3(CCN(Cc4ccsc4)CC3)C2)c1` (stereo unspecified) the value was 46.1%; for `O=C(NCC1CCCN(C(=O)NCCc2ccccc2)C1)c1ccco1` (stereo unspecified), 59.1%.
With `CC(C)Nc1nc(-c2ccccc2)nc2c1CCN(C(=O)C1CC1)CC2`, the INHIBITION is 73.8%.
As for `c1ccc(Cc2nnc(CN3CCCC(Cn4cncn4)C3)o2)cc1` (stereo unspecified), the INHIBITION turned out to be -15.3%.
The result for `CCOc1cc(CNC(=O)NCc2nc(C)c(C)s2)ccn1` reads 30.1%.
The result for `Cn1ccnc1CN1CCC2(CC1)CC(NC(=O)c1ccccn1)CO2` (stereo unspecified) reads 28.4%; that for `CCc1ccsc1C(=O)N1CCN(CC(N)=O)CC1`, -53.5%.
For `Cn1ccc(C(=O)N2C[C@H]3CCC[C@@]3(COCc3cccnc3)C2)n1` the value was 3.69%; for `Cc1cc(C(=O)N2C[C@H](c3ccccc3)[C@@H](N)C2)c2ccc(F)cc2n1`, 13%; for `c1ccc(Cc2nnc(CN3CCn4c(nnc4C4CC4)C3)o2)cc1`, 21.5%.
On to `CN(C)C(=O)NCc1nnc2n1CCN(Cc1cccs1)C2`, for which the INHIBITION was 27.7%.
As for `CCc1ccc(C2COCCN2C(=O)NCc2cccc(C#N)c2)o1` (stereo unspecified), the INHIBITION came to -92.8%.
Regarding `O=C(c1c[nH]cn1)N1CCC(F)(F)C2(CCN(c3cnccn3)C2)C1` (stereo unspecified), the INHIBITION is 52.3%.
For `C[C@@H]1CN(S(C)(=O)=O)C[C@]12CCN(Cc1cccnc1)C2=O` the value was -28.2%.
On to `CN1CCN(C(=O)C2CCCN(c3cccnn3)C2)CC1` (stereo unspecified), for which the INHIBITION is listed as 42.4%.
On to `c1cnc2c(C3CCN(Cc4ccsc4)CC3)n[nH]c2n1`, for which the INHIBITION was 64.8%.
The result for `O=S(=O)(NCc1ccccc1)N1CCN(c2ncccn2)CC1` reads 31%; that for `CC(C)COCCNC1CCN(c2ccccn2)CC1`, 41.4%.
The result for `Cc1ocnc1C(=O)N1CC[C@@]2(O)CCN(C(=O)N3CCCC3)C[C@H]2C1` reads 36.5%.
For `CCc1[nH]c2c(CNC(=O)C3CCC(=O)NC3)cc(C)cc2c1C` (stereo unspecified) the value was -8.75%.
For `CCn1cc(NC(=O)NCC(C)(C)N2CCc3ccccc3C2)cn1`, the INHIBITION is on record as -31.8%.
Take `CCOC(=O)N1CCCn2nc(C(=O)NCCN(C)C)cc2C1`: the INHIBITION came out at -10.2%.
Take `Cc1cccc(CN2C(=O)CC[C@@H]3[C@H]2CCN3Cc2nccn2C)n1`: the INHIBITION was found to be 40.4%.
In the case of `Cc1nc(COCC2CN(C(N)=O)Cc3nccn3C2)cs1` (stereo unspecified), the INHIBITION came out at 40.5%.
Turning to `O=C(C1CCOCC1)N1C[C@@H]2CC[C@H]1CN(C1Cc3ccccc3C1)C2`, the INHIBITION was -59.3%.
For the molecule `COc1c(C2CCCN2Cc2nc(C)c(C)o2)c(C)nn1C` (stereo unspecified), the INHIBITION is reported as 11.2%.
For `CCCS(=O)(=O)N1CC[C@H]2OCC[C@@]2(c2nnc(C)o2)C1` the value was 55.5%; for `CN(C)c1nccnc1N1CC[C@@]2(O)CCNC[C@H]2C1`, 15.8%.
`CC(C)N(C)C(=O)C1CCC(=O)N(CCc2cccc(F)c2)C1` (stereo unspecified): the INHIBITION came out at 52.3%.
On to `CN1CCN(C=C2N=C(c3cc(-c4ccc(F)cc4)n[nH]3)ON2)CC1`, for which the INHIBITION stood at 50.5%.
Consider `Cc1ccnc(OC[C@]23COC[C@H]2CN(C(=O)c2cnccn2)C3)n1`, for which the INHIBITION is 32.2%.
For the molecule `COCCN(C)C[C@@H]1CN(Cc2ccnc3ccccc23)C[C@@H]1CO`, the INHIBITION is recorded as 17.5%.
As for `O=C(C1CCC1)N1CCC(c2ncc3c(n2)CCNC3)CC1`, the INHIBITION was found to be -12.9%.
The result for `O=C(CCc1cc(Cl)no1)N1CCC(c2cc3ncccc3cn2)CC1` reads 23.2%.
For `CN1CCC(N(C)CCC(=O)N2CCN(Cc3cccc(F)c3)CC2)C1` (stereo unspecified) the value was -0.991%; for `CCc1nc(NS(=O)(=O)c2cc(C)cc(F)c2)no1`, 40.9%.
Regarding `CCOc1ccc(C2SCC(=O)Nc3c2c(=O)[nH]n3C(CC)CC)cc1` (stereo unspecified), the INHIBITION was found to be -19.7%.
`CCCC(=O)N1CCOC2(COCCN(CC(=O)NC)C2)C1` (stereo unspecified): the INHIBITION was found to be 3.25%.
As for `CN(Cc1cn2c(n1)CN(c1ncc(F)cn1)CC2)Cc1ccco1`, the INHIBITION is recorded as 22.7%.
For `CCC(=O)N1CCc2nc3cc(OC)c(OC)cc3c(=O)n2CC1` the value was 59.1%; for `CCn1cc(-n2cc3nc(N(C)C)[nH]cc-3c2=O)cn1`, -13%; for `COC(=O)c1ccc(N2CCN(CCS(C)(=O)=O)C(C)C2)cc1` (stereo unspecified), 0.411%.
For `O=C(Nc1cccc(OCc2ccc(F)cc2)c1)C1COCCO1` (stereo unspecified) the value was 10.3%; for `CC(NCC(=O)Nc1ccc(N2CCCCCC2)cc1)c1cccs1` (stereo unspecified), 64.9%; for `CN1CCN(C2CCN(CCOc3ccc(Cl)cc3)CC2)C1=O`, 36.1%.
The result for `CCc1cccc(OCC(=O)NC(C)c2nnc3n2CCC3)c1` (stereo unspecified) reads -27.8%.
For the molecule `CN(C)C(=O)N1CCC2(CC1)COCCN(c1ncccn1)C2`, the INHIBITION stood at -30%.
Take `Cc1cc(C[C@@H]2COC[C@H]2NCc2ccc(Cl)c(Cl)c2)on1`: the INHIBITION was determined as 50.8%.
`CN(Cc1cncnc1)[C@@H]1CN(C(=O)c2ccco2)[C@@H]2CCCO[C@H]12`: the INHIBITION is given as 26.7%.
For `CCC(C)N(Cc1c[nH]c(C)n1)Cc1ccccc1Cl` (stereo unspecified), the INHIBITION worked out at 41%.
The result for `O=C(NCCc1noc(-c2ccccn2)n1)NCC1CCCC1` reads -18.3%; that for `CCc1cnc(CN(C)C2CCN(CCS(C)(=O)=O)C2)o1` (stereo unspecified), 36.8%; that for `NC(=O)C1CCN(C(=O)c2cccn2Cc2cccs2)C1` (stereo unspecified), 11.6%.
For `Cc1cc(C)c(C(=O)N2CCOCC2c2c(C)n[nH]c2C)o1` (stereo unspecified) the value was -8.4%.
`N#CCCn1cnc2c(Br)cccc2c1=O`: the INHIBITION came to 33.6%.
Take `Cc1cc(C)nc(C2CCCN2C(=O)c2cnco2)n1` (stereo unspecified): the INHIBITION was found to be 12.8%.
For `CS(=O)(=O)N1C[C@H]2CC[C@@H](C1)N(Cc1cscn1)C2=O`, the INHIBITION is on record as 13.5%.
The result for `O=C(c1cc[nH]n1)N1CCCC(c2cc(C(F)(F)F)[nH]n2)C1` (stereo unspecified) reads 25.1%.
In the case of `Cc1c(C(=O)NC(C)C)nnn1-c1cccc(C(F)(F)F)c1`, the INHIBITION came to 15.2%.
The result for `CC(C)[C@H](CO)Nc1nccc(-c2c[nH]nc2-c2ccncc2)n1` reads -31.5%; that for `Cc1cnn(CC2CCCCN2Cc2nccn2CC(F)(F)F)c1` (stereo unspecified), -61.4%; that for `COc1cccc2c1OCC(NCCCOc1cccnc1)C2` (stereo unspecified), 14%.
In the case of `Cc1cccc(-c2nc(CN3CCCC3Cn3cc(C)cn3)no2)c1` (stereo unspecified), the INHIBITION was determined as 83.2%.
For `Cc1ccnc(NCCNC(=O)C2CC3(CCNCC3)CN2C)c1` (stereo unspecified) the value was -17.9%; for `CSc1ccccc1C(=O)Nc1ccc(OC2CCN(C)CC2)cc1`, 11.8%.
The result for `O=C(NC[C@]12COC[C@H]1CN(Cc1nccs1)C2)c1ccsc1` reads 7.31%; that for `COc1ccc(CCCN(C)C(=O)c2cc(C(C)=O)c[nH]2)cc1OC`, -46.6%.
For `COc1ccc(CN2CC(O)CN(C(=O)c3ccccc3)CC2=O)cc1` (stereo unspecified), the INHIBITION is recorded as 23%.
The result for `CNC(=O)NC(=O)CSC(C)c1ccccc1F` (stereo unspecified) reads 55%; that for `CCOC(=O)c1sc2ccsc2c1CNS(C)(=O)=O`, 7.925%; that for `Cc1cnc(C)c(N2CCN(Cc3ccc(-c4cc[nH]n4)o3)CC2)n1`, -7.48%.
On to `Cc1nn(C)c(N(C)C)c1CNC1CCc2cc(F)ccc21` (stereo unspecified), for which the INHIBITION was 27.4%.
Regarding `CC(C)c1cc(N2CCC(C(C)N3CCCC3)CC2)n2nccc2n1` (stereo unspecified), the INHIBITION is given as 73%.
As for `Cn1ccc(CN2CCC(OCc3ccccc3)CC2)cc1=O`, the INHIBITION turned out to be 3.15%.
For `CCc1cc(N2CCCC(CC)(C(=O)O)C2)nc(N2CCOCC2)n1` (stereo unspecified) the value was 39.6%; for `O=C(NCCNc1ccc(C(F)(F)F)cn1)c1cc(Cl)ccc1F`, 37.3%.
With `Cc1nc(Nc2nncs2)cc(C2CCCN2)n1` (stereo unspecified), the INHIBITION is given as -8.275%.
Take `CC(C)CN1C(=O)CC(N2CCN(c3ccc(F)cc3)CC2)C1=O` (stereo unspecified): the INHIBITION amounted to 54%.
For `CC(C)CN1CC[C@@H]2[C@@H]1CCN2S(=O)(=O)c1cn(C)cn1` the value was 13.7%; for `CCCS(=O)(=O)NC1CCc2c(ccc(=O)n2CC2CC2)C1` (stereo unspecified), 43.9%.
Consider `O=C(CCCc1ccccn1)N1CCCC1c1noc(C2CC2)n1` (stereo unspecified), for which the INHIBITION was 0.411%.
`CSC1(CNC(=O)CCc2ccc(Cl)s2)CCOCC1`: the INHIBITION came to -19.1%.
For `COc1ccc2cc(C3CN(C(=O)N(C)C)CCO3)ccc2c1` (stereo unspecified) the value was 85.4%; for `Cn1ccnc1CN(CCCO)C1CCCc2ccccc21` (stereo unspecified), -26.8%; for `O=C(O)Cn1nc(-c2ccccc2F)ccc1=O`, 26.4%.
For `CC(C)CSCCCNC(=O)C1CCOC1` (stereo unspecified) the value was 33.7%.
Turning to `CCOCCNC(=O)CCC1CCCO1` (stereo unspecified), the INHIBITION came out at 42.1%.
As for `Cn1cc(C2CCCN2C(=O)CCCOc2ccc(F)cc2)cn1` (stereo unspecified), the INHIBITION came out at 0.914%.
Turning to `CCCn1nccc1-c1cnc(CC2CCN(C(C)=O)C2)cn1` (stereo unspecified), the INHIBITION worked out at 19.3%.
The result for `CS(=O)(=O)Cc1noc(CN2CCc3c(Cl)cccc3C2)n1` reads 82.5%; that for `Cc1cc(CN2CCN(c3ccc4nncn4n3)CC2)no1`, 26.5%; that for `CC(C)[C@H]1CN(Cc2nccn2C)C[C@@H]1NC(=O)CCS(C)(=O)=O`, 12.9%.

Source of the values: ChEMBL document CHEMBL4513216, “Probing the Open Global Health Chemical Diversity Library for Multistage-Active Starting Points for Next-Generation Antimalarials” (ACS Infect Dis, 2020).
